{
  "source": "PubChem BioAssay (NCATS)",
  "note": "Results filed as inconclusive are left out. A call without a number means that no potency is given here. Active and inactive are the calls of the source. Calls follow the shape of the dose curve; as a rule, active = well fitted cell-killing curve with a large enough effect; inconclusive = small, poorly fitted or top-dose-only effect; inactive = flat fitted curve, though single readings scatter.",
  "data": [
    {"experiment": "qHTS of pediatric cancer cell lines to identify multiple opportunities for drug repurposing: Primary screen for control Hh wild type fibroblast cells (AID 1347106);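 also: a drop in luminescence marks cytotoxicity and a rise apparent proliferation; nearly all actives have a fitted effect of over 55% in size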", "settings": "Hh wild-type fibroblast viability, CellTiter-Glo luminescence, 48 h; series mostly up to 46 µM", "from_the_text": "Drug repurposing or repositioning has been offered as a strategy for drug development in oncology programs. This approach has special potential for childhood cancers and other rare or orphan diseases, where the expected return on new drug development has been a disincentive to pharmaceuticals.\nIn this project we exploit the poly-pharmacology of drugs to discover new indications via phenotypic screening of a panel of 19 well-characterized cell lines derived from solid tumors seen in children and adolescents. The goal is to identify approved drugs with previously unrecognized anticancer properties that has the potential to reveal new mechanisms and biological processes involved in carcinogenesis or drug resistance. We employed a titration-based paradigm (quantitative high-throughput screening or qHTS), where all compounds were tested at multiple concentrations for their effect on cell viability. Concentration-response curves (CRCs) were derived directly from the primary screen, and both potency and efficacy values were used to identify compounds with robust bioactivity profiles. We screened the NIH Chemical Genomics Center (NCGC) Pharmaceutical Collection (NPC) and Mechanism Interrogation Plate (MIPE) small molecule collections of approved and investigational compounds against these cell lines; and measured metabolically active cells after 48 hours of compound treatment as a proxy for cell viability.\nAssay Submitter: Nathalia J. Martinez, National Center for Advancing Translational Sciences, National Institutes of Health, Rockville, MD, USA; email: natalia.martinez@nih.gov\n[1] Shen, M et al. Quantitative high-throughput phenotypic screening of pediatric cancer cell lines identifies multiple opportunities for drug repurposing. Oncotarget 2017 Dec 19;9(4):4758-4772. PMID 29435139.\nThe cells were obtained from University of North Carolina (UNC), Pediatric Preclinical Testing Program (PPT), and Coriell Institute (CI).\nqHTS cell viability assay:\nCells were assayed in growth media at a density of 500-1,000 cells/well. Five microliters of cells were dispensed into 1,536-well, white, solid-bottom, TC-treated plates (Greiner Bio One) using a multidrop dispenser and incubated at 37 degrees C, 5% CO2, under a humidified atmosphere for 5 hours. Twenty-three nanoliters of compounds and controls (neutral control DMSO or positive control bortezomib at final concentration of 2.3 µM) were subsequently transferred by Kalypsys pintool. For primary screens, the MIPE collection was tested at 11-point dilutions (final concentrations range from 0.78 nM to 46 µM) and the NPC collection at 8-point dilutions (final concentrations range from 0.59 nM to 46 µM). Compounds tested in follow-up screens were assayed at 11-point dilutions. Cells were incubated for 48 hours, followed by addition of 3 µL of CellTiter-Glo (Promega). After a 15 min incubation at room temperature, samples were analyzed for luminescence intensity using a ViewLux High-throughput CCD imager equipped with clear filters.", "values": [
      {"smiles": "CCN(CC)C(=O)C1CN2CCc3cc(OC)c(OC)cc3C2CC1OC(C)=O", "note": "(stereo not given)", "Potency": "inactive"},
      {"smiles": "CC(NCCC(c1ccccc1)c1ccccc1)c1ccccc1", "note": "(stereo not given)", "Potency": "inactive"},
      {"smiles": "CCCCN(CCCC)C(C(N)=O)c1ccc(OC)cc1", "note": "(stereo not given)", "Potency": "inactive"},
      {"smiles": "Cc1c(C)c2c(c(C)c1OC(=O)CCC(=O)OCCO)CC[C@@](C)(CCC[C@H](C)CCC[C@H](C)CCCC(C)C)O2", "Potency": "inactive"},
      {"smiles": "Cc1ncc(CO)c(CO)c1O", "Potency": "inactive"},
      {"smiles": "c1ccc(C(O[C@H]2CCCN(CCc3ccc4c(c3)OCO4)C2)c2ccccc2)cc1", "Potency": "inactive"},
      {"smiles": "CCCc1ccc(OCC(=O)N2CCN(C(=O)COc3ccc(CCC)cc3OC)CC2)c(OC)c1", "Potency": "inactive"},
      {"smiles": "COc1cc(S(N)(=O)=O)cc(C(=O)O)c1OC", "Potency": "inactive"},
      {"smiles": "O=C(CO)[C@@H](O)[C@H](O)[C@@H](O)CO", "Potency": "inactive"},
      {"smiles": "CCOC(=O)NNc1nncc2ccccc12", "Potency": "inactive"},
      {"smiles": "CN(C(=O)C(Cl)Cl)c1ccc(OC(=O)c2ccco2)cc1", "Potency": "inactive"},
      {"smiles": "O=C(c1ccco1)N1CCNCC1", "Potency": "inactive"},
      {"smiles": "CN(C)CCCOC1(Cc2ccccc2)CCCCCC1", "Potency": "inactive"},
      {"smiles": "CC(C)NCCCC1(C(N)=O)c2ccccc2-c2ccccc21", "Potency": "inactive"},
      {"smiles": "CC(COc1ccccc1)NN", "note": "(stereo not given)", "Potency": "inactive"},
      {"smiles": "COc1ccc(-n2nc(CCC(=O)N(C)O)cc2-c2ccc(Cl)cc2)cc1", "Potency": "inactive"},
      {"smiles": "O=[N+]([O-])c1cncn1CCN1CCOCC1", "Potency": "inactive"},
      {"smiles": "O=C1Cc2cc(Cl)ccc2N1", "Potency": "inactive"},
      {"smiles": "O=C1CC[C@H](C(=O)N2CCCCC2)N1", "Potency": "inactive"},
      {"smiles": "CN(C)CCOC1=Cc2ccccc2Sc2ccc(Cl)cc21", "Potency": "inactive"},
      {"smiles": "Nc1ccc([N+](=O)[O-])c(C(F)(F)F)c1", "Potency": "inactive"},
      {"smiles": "COc1ccc([C@@H]2Sc3ccccc3NC(=O)[C@@H]2O)cc1", "Potency": "inactive"},
      {"smiles": "CCNC(=O)NCCCOc1cccc(CN2CCCCC2)c1", "Potency": "inactive"},
      {"smiles": "O=C(Oc1ccccc1)c1ccccc1O", "Potency": "inactive"},
      {"smiles": "Cc1sccc1Br", "Potency": "inactive"},
      {"smiles": "Cc1ccc(Cl)c(OCC(O)CNC(C)(C)C)c1", "note": "(stereo not given)", "Potency": "inactive"},
      {"smiles": "Cc1ncc([N+](=O)[O-])n1C", "Potency": "inactive"},
      {"smiles": "CCCCOCCOC(=O)c1cccnc1", "Potency": "inactive"},
      {"smiles": "O=C(O)[C@H](O)[C@@H](O)[C@H](O[C@@H]1O[C@H](CO)[C@H](O)[C@H](O)[C@H]1O)[C@H](O)CO", "Potency": "inactive"},
      {"smiles": "CC(C)C[C@@H]1[C@H](c2ccccc2)OC(=O)N1CCCN1CCCCCC1", "Potency": "inactive"},
      {"smiles": "CCn1ccc(NS(=O)(=O)c2ccc(N)cc2)nc1=O", "Potency": "inactive"},
      {"smiles": "OC1(c2ccc(Cl)cc2)CCNCC1", "Potency": "inactive"},
      {"smiles": "CCOC(=O)O[C@]1(C(=O)OCCl)CC[C@H]2[C@@H]3CCC4=CC(=O)C=C[C@]4(C)[C@H]3[C@@H](O)C[C@@]21C", "Potency": "inactive"},
      {"smiles": "CC(C)C(C)(C)C(C)(C)C(C)(C)S", "Potency": "inactive"},
      {"smiles": "CN1CCCN(C(c2ccccc2)c2ccc(Cl)cc2)CC1", "note": "(stereo not given)", "Potency": "inactive"},
      {"smiles": "Nc1c(NC/C=C\\COc2cc(CN3CCCCC3)ccn2)c(=O)c1=O", "Potency": "inactive"},
      {"smiles": "Oc1ccc(CCNCCCCCCNCCc2ccccc2)cc1O", "Potency": "inactive"},
      {"smiles": "Cc1cccc(C)c1NC(=O)c1cc(S(N)(=O)=O)c(Cl)cc1O", "Potency": "inactive"},
      {"smiles": "CCC1(c2cnc[nH]2)Cc2ccccc2C1", "Potency": "inactive"},
      {"smiles": "CC(=O)[C@@]1(O)CC[C@H]2[C@@H]3C[C@H](C)C4=CC(=O)CC[C@]4(C)[C@H]3CC[C@@]21C", "Potency": "inactive"}
    ]}
  ]
}
